PubChem BioAssay (EPA / NIEHS)
Values joined by “and” are separate entries in the source; they are usually repeats but may differ in a detail not shown here. Equal values may be shown once. Results filed as inconclusive are left out. Some structures have more than one record in an assay (separate samples or runs), and their calls can disagree. Active and inactive are the calls of the source. How the source made its calls: active means hit-call score of the fitted dose curve at least 0.9, where 1 is the maximum; inconclusive means response in the unintended direction; inactive means score below 0.9.

How the values were obtained:
[1] = target: mouse Estrogen Receptor alpha (Era), Esr1 (gene 13982) (UniProt P19785); experiment: NVS_NR_mERa: NovaScreen (NVS) Nuclear Receptor Binding Assay for mouse Estrogen Receptor alpha (Era) (AID 2283378);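 further: hit means loss of bound radioligand signal relative to DMSO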
mouse Estrogen Receptor alpha (Era), Esr1 (gene 13982), sequence (P19785 whole entry, looked up): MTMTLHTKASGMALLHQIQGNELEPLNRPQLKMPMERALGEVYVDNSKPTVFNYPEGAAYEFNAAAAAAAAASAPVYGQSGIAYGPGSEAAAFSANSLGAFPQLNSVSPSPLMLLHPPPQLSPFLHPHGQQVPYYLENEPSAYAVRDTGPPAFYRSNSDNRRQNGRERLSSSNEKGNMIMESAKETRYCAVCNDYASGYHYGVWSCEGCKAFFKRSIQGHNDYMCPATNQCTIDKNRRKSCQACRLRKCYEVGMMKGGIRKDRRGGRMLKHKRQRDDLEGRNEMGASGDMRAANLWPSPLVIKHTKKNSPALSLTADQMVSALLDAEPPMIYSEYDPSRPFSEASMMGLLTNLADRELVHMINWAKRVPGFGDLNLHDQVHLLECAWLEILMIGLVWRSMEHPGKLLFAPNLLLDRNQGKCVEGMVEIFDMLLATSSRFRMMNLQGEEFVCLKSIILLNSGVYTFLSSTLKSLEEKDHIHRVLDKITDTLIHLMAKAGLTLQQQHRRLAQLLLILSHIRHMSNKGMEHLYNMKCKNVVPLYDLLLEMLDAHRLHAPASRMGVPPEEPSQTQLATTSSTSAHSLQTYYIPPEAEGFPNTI
How it was run: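 Extracted mouse Era incubated with tritiated or iodinated radioligand plus test chemical, 18 h. Bound fraction separated on filters, counted by scintillation. DMSO = negative control/baseline; duplicate single-point at 25 uM, then concentration-response follow-up.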

[2] = TOX21_p53_BLA_p2_viability: Viability Assessment in the Tox21 HCT-116 p53 Agonism Beta-lactamase Assay, Phase 2 (AID 2283591);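 further: compound exposure lasted 16 h at 37 °C; actives lower the ATP signal meaning cytotoxicity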
How it was run: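 HCT116 p53-bla cells, 4000/well, dosed after 5 h plating (217-fold dilution of DMSO stocks) and incubated 16 h at 37C. Viability taken as cellular ATP by CellTiter-Glo luminescence after 30 min RT; signal loss marks cytotoxicity.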

[3] = target: Cellular tumor antigen p53 (Homo sapiens) (UniProt P04637); experiment: TOX21_p53_BLA_p2_ratio: Tox21 HCT-116 p53 Agonism Beta-lactamase Assay, Ratio, Phase 2 (AID 2283592)
Cellular tumor antigen p53 (Homo sapiens), sequence (P04637 whole entry, looked up): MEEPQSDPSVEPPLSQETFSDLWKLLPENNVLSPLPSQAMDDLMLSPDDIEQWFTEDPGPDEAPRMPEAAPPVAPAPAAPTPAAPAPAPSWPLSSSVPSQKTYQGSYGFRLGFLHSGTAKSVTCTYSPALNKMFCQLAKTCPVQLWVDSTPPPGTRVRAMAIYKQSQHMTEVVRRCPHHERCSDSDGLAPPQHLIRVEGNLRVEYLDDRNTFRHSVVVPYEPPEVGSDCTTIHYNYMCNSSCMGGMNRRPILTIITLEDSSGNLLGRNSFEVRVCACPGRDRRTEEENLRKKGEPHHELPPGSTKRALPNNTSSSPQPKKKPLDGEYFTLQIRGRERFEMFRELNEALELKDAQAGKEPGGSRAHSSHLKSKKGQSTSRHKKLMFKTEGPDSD
How it was run: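 HCT116 p53-bla; 4000 cells/well; 5 h pre-incubation; cpd in DMSO, 217-fold dilution; 16 h 37C/5% CO2; CCF4-AM 2 h RT; Ex 405, Em 460/530 ratio; DMSO = baseline; positive fitting direction.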

[4] = TOX21_p53_BLA_p3_viability: Viability Assessment in the Tox21 HCT-116 p53 Agonism Beta-lactamase Assay, Phase 3 (AID 2283593);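 further: cells exposed to compound for 16 h before reading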
How it was run: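 HCT116 cells, 4000/well, dosed 5 h after plating by pin transfer (217-fold dilution from DMSO stock) and incubated 16 h at 37C, 5% CO2. Viability read as ATP luminescence with CellTiter-Glo after 30 min at room temperature.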

[5] = target: Cellular tumor antigen p53 (Homo sapiens) (UniProt P04637); experiment: TOX21_p53_BLA_p3_ratio: Tox21 HCT-116 p53 Agonism Beta-lactamase Assay, Ratio, Phase 3 (AID 2283596)
How it was run: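 HCT116 p53-bla cells (4000/well) given compound in DMSO (217-fold dilution) after 5 h, incubated 16 h at 37C. CCF4-AM substrate 2 h at room temperature; 460/530 nm emission ratio, gain fitted against DMSO.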

[6] = TOX21_p53_BLA_p4_viability: Viability Assessment in the Tox21 HCT-116 p53 Agonism Beta-lactamase Assay, Phase 4 (AID 2283597);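 further: hits lower the luminescence signal meaning cytotoxicity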
How it was run: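 Cells plated, 5 h pre-incubation; DMSO compounds pinned (217-fold dilution); 16 h, 37C/5% CO2; CCF4-AM 2 h RT; CellTiter-Glo 30 min RT; luminescence read.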

[7] = target: Cellular tumor antigen p53 (Homo sapiens) (UniProt P04637); experiment: TOX21_p53_BLA_p5_ratio: Tox21 HCT-116 p53 Agonism Beta-lactamase Assay, Ratio, Phase 5 (AID 2283599)
How it was run: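 HCT-116 p53-bla cells (4000/well) plated 5 h, dosed with compound (217-fold DMSO dilution) for 16 h at 37 C; CCF4-AM substrate 2 h at room temperature. Activity is the 460/530 nm emission ratio (405 nm excitation), fitted in gain-of-signal direction versus DMSO.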

[8] = TOX21_p53_BLA_p5_viability: Viability Assessment in the Tox21 HCT-116 p53 Agonism Beta-lactamase Assay, Phase 5 (AID 2283600)
How it was run: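 4000 cells/well; 5 h pre-incubation; DMSO compounds pin-transferred, 217-fold dilution; 16 h, 37C/5% CO2; CCF4-AM 2 h RT; CellTiter-Glo 30 min RT; luminescence.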

[9] = target: Cellular tumor antigen p53 (Homo sapiens) (UniProt P04637); experiment: TOX21_p53_BLA_p4_ratio: Tox21 HCT-116 p53 Agonism Beta-lactamase Assay, Ratio, Phase 4 (AID 2283601)
How it was run: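 HCT-116 p53 beta-lactamase reporter cells (4000/well) preincubated 5 h, then compound (217-fold dilution of DMSO stock) for 16 h at 37C. CCF4-AM substrate added 2 h at room temperature; 460/530 nm emission ratio fitted upward versus DMSO.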

[10] = target: Norway rat Vesicular Monoamine Transporter (VMAT2), neurotransmitter transporter, Slc18a2 (gene 25549) (UniProt Q01827); experiment: NVS_TR_rVMAT2: NovaScreen (NVS) Transporter Assay for Norway rat Vesicular Monoamine Transporter (VMAT2), neurotransmitter transporter (AID 2283376);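 further: actives lower the bound radioligand signal below the DMSO level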
Norway rat Vesicular Monoamine Transporter (VMAT2), neurotransmitter transporter, Slc18a2 (gene 25549), sequence (Q01827 whole entry, looked up): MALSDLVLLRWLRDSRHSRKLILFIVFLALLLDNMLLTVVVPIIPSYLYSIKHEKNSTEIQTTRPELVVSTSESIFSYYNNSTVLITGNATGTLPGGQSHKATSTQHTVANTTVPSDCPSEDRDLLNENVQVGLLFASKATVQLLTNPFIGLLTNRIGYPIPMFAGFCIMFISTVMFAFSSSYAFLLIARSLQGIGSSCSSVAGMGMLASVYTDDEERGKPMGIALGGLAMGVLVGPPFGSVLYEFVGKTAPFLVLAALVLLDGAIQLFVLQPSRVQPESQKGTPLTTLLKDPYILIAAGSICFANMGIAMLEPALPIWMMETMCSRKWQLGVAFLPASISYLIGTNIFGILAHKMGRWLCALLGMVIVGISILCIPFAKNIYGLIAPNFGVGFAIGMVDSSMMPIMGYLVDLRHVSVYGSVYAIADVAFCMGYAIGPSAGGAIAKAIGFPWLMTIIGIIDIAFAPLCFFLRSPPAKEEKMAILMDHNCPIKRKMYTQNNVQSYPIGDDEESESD
How it was run: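 Radioligand displacement binding on rat forebrain tissue preparation, filter-based scintillation read-out 1 hour after dosing. Primary screen in duplicate at 25 uM, then concentration series for actives; loss of signal versus DMSO.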

## N#CC(C#N)=NNc1cccc(Cl)c1
[1]
  outcome: inactive
[2]
  AC50: 20.8 µM (active)
[3]
  AC50: 2.66 µM (active)
[4]
  outcome: inactive
[5]
  AC50: 1.24 µM (active)
[6]
  AC50: 6.28 µM (active)
[7]
  AC50: 26.7 µM (active)
[8]
  AC50: 46.1 µM (active)
[9]
  AC50: 13.8 µM (active)

## CCOC(=O)C=Cc1ccccc1
[10]
  outcome: inactive

## C1CNCCN1
[10]
  outcome: inactive

## CC(C)CCCCCCOC(=O)c1ccc(C(=O)OCCCCCCC(C)C)c(C(=O)OCCCCCCC(C)C)c1
[10]
  outcome: inactive

## ClC1=C(Cl)C2(Cl)C(CBr)CC1(Cl)C2(Cl)Cl (configuration not stated)
[2]
  AC50: 73.5 µM (active)
  outcome: inactive
[3]
  outcome: inactive
[4]
  AC50: 63.4 µM (active) and 20.2 µM (active)
[5]
  outcome: inactive
[6]
  outcome: inactive
[7]
  outcome: inactive
[8]
  AC50: 36.3 µM (active)
  outcome: inactive
[9]
  outcome: inactive

## CCCCCCCCCCCCCC[P+](CCCCCC)(CCCCCC)CCCCCC
[2]
  AC50: 33.6 µM (active) and 20.1 µM (active)
  outcome: inactive
[3]
  AC50: 59.6 µM (active) and 51.8 µM (active)
  outcome: inactive
[4]
  AC50: 46.3 µM (active) and 28.9 µM (active)
[5]
  AC50: 67.4 µM (active) and 50.1 µM (active) and 7.15 µM (active)
[6]
  AC50: 34.3 µM (active) and 20.3 µM (active)
  outcome: inactive
[7]
  AC50: 59.5 µM (active) and 58.6 µM (active)
  outcome: inactive
[8]
  AC50: 32.3 µM (active) and 26.6 µM (active)
[9]
  AC50: 66 µM (active) and 48.6 µM (active)

## C[Si](C)O[Si](C)C
[10]
  outcome: inactive

## CC(C)OC(=O)C(O)(c1ccc(Cl)cc1)c1ccc(Cl)cc1
[1]
  outcome: inactive
[2]
  AC50: 70.6 µM (active)
[3]
  outcome: inactive
[4]
  outcome: inactive
[5]
  outcome: inactive
[6]
  AC50: 67.4 µM (active)
[7]
  AC50: 66.6 µM (active)
[8]
  outcome: inactive
[9]
  AC50: 69.8 µM (active)

## CC(CC(C#N)(c1ccccc1)c1ccccc1)N(C)C (configuration not stated)
[2]
  outcome: inactive

## CCCCC(=O)Cl
[2]
  outcome: inactive

## NNC(=O)c1ccncc1
[10]
  outcome: inactive

## CSc1ccc(C(=O)C(C)(C)N2CCOCC2)cc1
[1]
  outcome: inactive
[2]
  outcome: inactive
[3]
  outcome: inactive
[6]
  outcome: inactive
[7]
  outcome: inactive
[8]
  outcome: inactive

## CCCCCCCCCCCCCCn1cc[n+](C)c1
[2]
  AC50: 82.2 µM (active) and 60.1 µM (active)
  outcome: inactive
[3]
  AC50: 6.74 µM (active) and 2.12 µM (active)
  outcome: inactive
[4]
  AC50: 10.3 µM (active) and 77.3 µM (active)
  outcome: inactive
[5]
  AC50: 14 µM (active) and 6.93 µM (active)
  outcome: inactive
[6]
  AC50: 598 nM (active) and 40 µM (active)
  outcome: inactive
[7]
  AC50: 49.6 µM (active) and 39.7 µM (active)
[8]
  AC50: 86.2 µM (active) and 46.2 µM (active)
  outcome: inactive
[9]
  AC50: 63.9 µM (active) and 63.4 µM (active)
  outcome: inactive

## CC1CCC(C(C)C)C(OC(=O)c2ccccc2N)C1 (configuration not stated)
[2]
  AC50: 45.5 µM (active) and 38.5 µM (active)
[3]
  AC50: 76.3 µM (active)
  outcome: inactive
[5]
  outcome: inactive
[6]
  AC50: 45.5 µM (active) and 34.7 µM (active)
[7]
  AC50: 42.8 µM (active)
[8]
  AC50: 31.7 µM (active)
  outcome: inactive
[9]
  outcome: inactive
